Consider 111 molecules from PubChem BioAssay AID1240 (Sanford-Burnham Center for Chemical Genomics, 2008).

About 800 (1.6%) of roughly 50,000 compounds showed an effect of 50% or more. The sample holds strong results, similar compounds and a random draw of the others, so the mix is not that of the screen.

Chain of Bcl-2-like protein 10 (Homo sapiens) (Q9HD36 whole entry, looked up): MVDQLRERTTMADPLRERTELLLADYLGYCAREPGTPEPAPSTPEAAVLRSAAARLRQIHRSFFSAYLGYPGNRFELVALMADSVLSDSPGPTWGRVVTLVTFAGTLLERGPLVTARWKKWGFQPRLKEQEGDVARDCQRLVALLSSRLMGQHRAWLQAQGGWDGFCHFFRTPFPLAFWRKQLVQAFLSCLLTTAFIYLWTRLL

The experiment has as its target Bcl-2-like protein 10 (Homo sapiens) (UniProt Q9HD36). Put plainly: Phenotype converters, Bcl-B/TR3 peptide binding displacement, primary biochemical FP (AID 1240).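 Further: 0% = Bcl-B with tracer peptide and DMSO and 100% = tracer peptide lacking Bcl-B.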 The settings on record: GST-Bcl-B / FITC-TR3 peptide fluorescence polarization; stronger effect = higher value; compound at 3.75 mg/L. For orientation: Fluorescence polarisation rises when a labelled molecule tumbles more slowly, as on binding a larger partner.
On to `O=C(c1ccccc1)N1CCN(Cc2cccc(Oc3ccccc3)c2)CC1`, for which the displacement turned out to be -8.8%. In the case of `CCCC(=O)Nc1ccc2nn(-c3ccc(F)cc3)nc2c1` it was 0.6%; in that of `COc1cccc(-c2csc(/C(C#N)=C/c3ccc(C)o3)n2)c1`, -113%. In the case of `C=CCc1ccccc1OCCOc1cccc(/C=c2\sc3nc4ccccc4n3c2=O)c1`, the displacement amounted to 13.4%. On to `COC(=O)COc1ccc(/C=C2\C(=O)NC(=O)N(C)C2=O)cc1OC`, for which the displacement is -18.2%. The figure for `CCOC(=O)C1=C(O)/C(=C/c2ccc(N(C)C)cc2)SC1=Nc1ccc([N+](=O)[O-])cc1` is 15.5%; for `O=C1NC(=Nc2cccnc2)S/C1=C\c1ccc(F)cc1` it is 3.5%; for `Cc1ccc2c(c1)NC(c1ccc(Cl)cc1Cl)C1=C(CC(C)(C)CC1=O)N2` (stereo unspecified) it is 13.5%. In the case of `CCOC(=O)C1=C(C)N=c2s/c(=C\c3ccc(OCC)cc3)c(=O)n2C1c1ccccc1` (stereo unspecified) it was -1%; in that of `N#Cc1c2c(c(N3CCN(c4ccccn4)CC3)n3c1nc1ccccc13)CCC2`, 2.1%; in that of `CC(=O)n1cc(/C=C2\N=C(c3cccs3)OC2=O)c(-c2ccccc2)n1`, -0.1%. In the case of `Cc1ccc2c(c1)C1C=CCC1C(c1ccc([N+](=O)[O-])cc1)N2` (stereo unspecified) it was 12.2%; in that of `COc1ccc(N(CC(=O)NCc2ccccc2)S(=O)(=O)c2ccc(C)cc2)cc1`, -1.4%. For `COc1ccc(/C=N\N2CCN(c3ccccc3OC)CC2)cc1OC`, the displacement stood at -6.7%. On to `O=C1CCCCC1Oc1ccc2c(-c3ccccc3)cc(=O)oc2c1` (stereo unspecified), for which the displacement turned out to be -9.6%. In the case of `O=C1c2ccc(Oc3ccc([N+](=O)[O-])cc3)cc2C(=O)N1c1cccc(-c2nc3ccccc3o2)c1` it was -3.8%; in that of `O=C(O)c1c(F)c(F)c(F)c(F)c1-c1ccc(Cl)cc1`, 11.8%. In the case of `COC(=O)c1c(N)sc(C(=O)Nc2ccccc2OC)c1C` it was 1.7%; in that of `COc1ccc(CC(=O)Nc2cccc(NC(=O)c3cccc(Cl)c3)c2)cc1OC`, -0.7%. In the case of `Cc1ccc(/C=C2\SC(=S)N(CCc3ccccc3)C2=O)cc1` it was 17%; in that of `O=C(Oc1ccc(Cl)cc1)c1cccc(S(=O)(=O)N2CCOCC2)c1`, -8.4%; in that of `COC(=O)C(C)Oc1cc2oc(=O)cc(-c3ccccc3)c2cc1Cl` (stereo unspecified), 10.3%.

As to `CCOc1cc(/C=C2\C=C(c3ccc(OC)cc3)OC2=O)ccc1OC(C)=O`, the displacement amounted to 92.4%.

`CCOc1ccccc1C(=O)NCCc1nc2ccccc2[nH]1`: the displacement was 4.7%. The figure for `Cc1no[n+]([O-])c1COc1ccc(/C=C2\SC(=S)NC2=O)cc1` is -27.5%. The figure for `Cc1ccc(-c2csc(/C(C#N)=C\c3ccc(C)s3)n2)cc1` is -2.9%.

Turning to `CCOc1ccccc1C(=O)Nc1ccc(N2CCOCC2)cc1`, the displacement stood at 3.2%. In the case of `C=CCN1C(=O)/C(=C\c2ccc(O)cc2)C(=O)NC1=S` it was -14.8%; in that of `O=C(CSc1nc2ccccc2o1)NCc1ccco1`, -19.3%; in that of `COc1cc(NC(=O)CCCOc2ccc(Cl)cc2Cl)c(OC)cc1Cl`, 0.2%. For the molecule `COc1ccc(C(=O)NC(=S)NCc2ccco2)cc1`, the displacement is 9.4%. In the case of `O=C(Nc1cc(-c2nc3ccccc3s2)ccc1Cl)c1ccc([N+](=O)[O-])cc1` it was 90.8%; in that of `N=C(SC1CC(=O)N(c2cccc3ccccc23)C1=O)N1N=C(c2cccs2)CC1c1ccc(Br)cc1` (stereo unspecified), 85.7%. The figure for `CC(C)CC(NC(=O)c1ccco1)C(=O)O` (stereo unspecified) is 9.5%; for `Cc1ccsc1/C=C(\C#N)c1nc(-c2cccc(Br)c2)cs1` it is 95.2%.

In the case of `COc1cc(/C=C2\C(=O)NC(=O)N(c3ccc(C)cc3)C2=O)ccc1OCc1ccccc1`, the displacement is 38.6%.

As to `Cc1ccc(-c2nc(N/N=C/c3cccc(F)c3)c3ccccc3n2)cc1`, the displacement worked out at 5%.

Turning to `COc1ccc(Cl)cc1NC(=O)C1=C(C)NC(=S)NC1c1ccc(F)cc1` (stereo unspecified), the displacement is 11.9%. For `CCOC(=O)CC(=O)CSc1nc(C)c2cc(OCC)ccc2n1`, the displacement amounted to 67.2%. For the molecule `Cc1ccc(-c2csc(/C(C#N)=C/c3sccc3C)n2)cc1C`, the displacement was determined as 11.7%. Regarding `COC(=O)c1ccccc1NC(=O)c1cnn2c(C(F)(F)F)cc(-c3ccccc3)nc12`, the displacement is 11.9%. The figure for `CCC1=NN2C(=N)/C(=C/c3ccc4c(c3)OCO4)C(=O)N=C2S1` is 3%.

`COc1cc(NC(=O)CCCOc2ccccc2)c(OC)cc1Cl`: the displacement came to 71.9%. The figure for `COc1ccc(CC(=O)Nc2ccc(Cl)c(C(F)(F)F)c2)cc1OC` is 6.1%; for `CCn1nnnc1-c1ccc(OC)c(S(=O)(=O)Nc2ccc(Br)cc2)c1` it is 58.3%; for `CCOC(=O)c1sc(NC(=O)COc2ccc(Cl)cc2C)c(C(=O)OCC)c1C` it is -5.1%.

`N#CC(C#N)=Cc1ccc(-c2ccc3c(c2)COC3=O)o1`: the displacement stood at 109%.

`O=C(CCN1C(=O)/C(=C/c2cccs2)SC1=S)Nc1cccc(F)c1`: the displacement was -21.4%. In the case of `Cc1cc(/C=C2/SC(=O)NC2=O)c(C)n1-c1cccnc1`, the displacement is 0.8%. On to `Cc1ccc(/C=C(\C#N)c2nc3ccccc3s2)cc1`, for which the displacement stood at 88.3%. As to `COc1cc(C(=O)Nc2nnc(CC(=O)NCc3ccccc3)s2)cc(OC)c1OC`, the displacement was -14%. In the case of `N#Cc1c(-c2cccc(Br)c2)c(C#N)c2nc3ccccc3n2c1N` it was 109%; in that of `CCOc1ccc(Br)cc1/C=N\NC(=O)c1cc(C)[nH]n1`, -2.6%; in that of `C=CCOc1ccc(/C=C2/C(=O)NC(=O)N(c3cccc(C)c3)C2=O)cc1OCC`, 126%. The figure for `Cc1cccc(N/C=C/C(=O)c2ccc(Cl)cc2)c1` is -2.2%. In the case of `Clc1ccc(-c2noc(-c3ccc(Cl)cc3Cl)n2)cc1` it was 4.3%.

With `CCOC(=O)c1c(-c2ccc(OC)cc2)csc1NC(=O)c1cccc([N+](=O)[O-])c1`, the displacement was 12.6%. Consider `COc1ccc(NS(=O)(=O)c2cc(C)ccc2C)cc1`, for which the displacement amounted to 2%. The figure for `CC(=O)Oc1ccccc1/C=C1\C=C(c2ccc(Br)cc2)OC1=O` is 12%. In the case of `Cc1ccc(CNC(=O)C(C)Oc2ccc(Cl)cc2Cl)cc1` (stereo unspecified) it was -12.1%.

`Cc1ccc(S(=O)(=O)Nc2ccccc2C(=O)Nc2ccccc2)cc1`: the displacement came to 9.6%. The figure for `COc1ccccc1NC1=C(Cl)C(=O)N(c2ccc(C)cc2C)C1=O` is 8.3%; for `CCOc1cc(C2/C(=C(\O)c3ccc(C)cc3)C(=O)C(=O)N2c2nncs2)ccc1O` (stereo unspecified) it is 8.3%; for `CC1=C(C(=O)Nc2ccc(Cl)cc2)C(c2ccc([N+](=O)[O-])cc2)NC(=O)N1` (stereo unspecified) it is 124%. In the case of `CCOC(=O)c1nc(NC(=O)/C=C/c2ccco2)sc1C`, the displacement amounted to 73.7%.

Regarding `Cc1cc(C)c(C=C2C(=O)c3ccccc3C2=O)cc1C`, the displacement was determined as -1.6%.

With `CCOc1ccc(/C=C2\SC(=O)N(c3ccccc3)C2=O)cc1`, the displacement was -1.9%. In the case of `CCOc1ccc(/C=C2\SC(=S)N(CCC(=O)Nc3ccccn3)C2=O)cc1` it was -4.3%; in that of `Cc1ccc(/C=C2\SC(=Nc3ccc(O)cc3)NC2=O)cc1`, 0.1%.

For the molecule `O=c1c2c(nc3cc(-c4cccc(Cl)c4)[nH]n13)CCS2`, the displacement came out at 34.8%. The figure for `O=C(O)CCC(=O)N1N=C(c2cccs2)CC1c1ccccc1Cl` (stereo unspecified) is -8.4%. In the case of `COc1ccc(C2=C/C(=C\c3ccc(OC(C)=O)cc3)C(=O)O2)cc1` it was 110%; in that of `COc1ccc(CN2CCN(Cc3cc(Br)ccc3O)CC2)c(OC)c1`, 1.4%; in that of `O=c1[nH]c(/C=C/c2ccc(OCc3ccccc3)cc2)c([N+](=O)[O-])c(=O)[nH]1`, 114%. In the case of `CCOC(=O)C1=C(C)N=c2s/c(=C\c3ccco3)c(=O)n2C1c1ccccc1` (stereo unspecified) it was 16.5%. Turning to `CCOC(=O)c1ccc(-n2c(C)cc(C=C3C(=O)c4ccccc4C3=O)c2C)cc1`, the displacement is 11.9%. The figure for `O=[N+]([O-])c1c(NC2CC2)ncnc1NC1CC1` is 10.9%. `NC(=O)COc1ccc(/C=N/NS(=O)(=O)c2ccccc2)cc1`: the displacement turned out to be 0.2%. With `Cc1cc([N+](=O)[O-])ccc1-c1ccc(C(=O)Nc2ccc(Cl)cc2)o1`, the displacement was 45.8%. On to `COc1cc(C)nc(Nc2nc(C)c3cc(C)ccc3n2)n1`, for which the displacement was determined as 107%. In the case of `O=C1/C(=C/c2ccc(I)o2)SC(=S)N1c1cccc(C(F)(F)F)c1` it was 55.7%; in that of `C=CCN1C(=O)/C(=C\c2ccccc2OCc2ccc(Cl)cc2)SC1=S`, 23.3%.

Regarding `CCOC(=O)C1=C(O)/C(=C/c2ccc(O)cc2)SC1=Nc1ccc(Cl)cc1`, the displacement was found to be 104%.

For the molecule `CCCC(C)NC(=O)c1ccc(Cl)c([N+](=O)[O-])c1` (stereo unspecified), the displacement amounted to -0.1%.

On to `CCSc1nc2ccccc2n1Cc1ccc(OC)c([N+](=O)[O-])c1`, for which the displacement was 10.5%.

As for `COc1ccc(C(=O)Nc2cc3nn(-c4ccc(OC)cc4)nc3cc2C)cc1`, the displacement stood at 2.2%. The figure for `C#CCn1cc(/C=C(/C#N)C(=O)Nc2ccc(OCC)cc2)c2ccccc21` is 5.9%; for `COc1ccc(C(=O)N2CCN(Cc3ccccc3C)CC2)cc1OC` it is -1%. Regarding `CCOc1cc(OCC)cc(C(=O)Nc2ccc(-c3nc4ccc(C)cc4o3)cc2)c1`, the displacement turned out to be -16.6%. As for `Cc1ccc(NCC(=O)N/N=C\c2ccc(OCc3ccccc3)cc2)cc1`, the displacement was found to be 6.5%. In the case of `CCN1C(=O)/C(=C\c2cn(CCOc3ccccc3)c3ccccc23)SC1=S`, the displacement worked out at 20.9%. For `CC(Oc1ccc(/C=C2/SC(=S)N(Cc3ccccc3)C2=O)cc1)c1ccccc1` (stereo unspecified), the displacement was 123%. In the case of `Cc1[nH]c(=O)c(C(=O)/C=C/c2cccs2)c2c1CCCC2` it was 119%. In the case of `COc1ccc(C2=C/C(=C/c3ccc(Cl)cc3)C(=O)O2)cc1OC` it was 105%. Consider `Cc1cc(C)cc(N2C(=O)NC(=O)/C(=C\c3cc(Br)ccc3OCC(=O)O)C2=O)c1`, for which the displacement is -7.4%.

`COC(=O)c1ccc(-c2ccc(/C=C3/SC(=S)N(c4ccccc4)C3=O)o2)cc1`: the displacement was 12.6%. Take `Cc1cc(/C=C2/C(=O)NC(=O)N(c3ccccc3)C2=O)c(C)n1-c1ccccc1`: the displacement stood at 30.8%. For the molecule `CC1CC(C)CN(S(=O)(=O)c2ccc(F)cc2)C1` (stereo unspecified), the displacement is -9%. In the case of `CC(C)(C)c1cc(C2=C(N3CCOCC3)C(=O)c3ccccc3C2=O)cc(C(C)(C)C)c1O` it was 11.6%.

With `CCOC(=O)c1ccc(-c2ccc(/C=C3/C(=O)NC(=O)N(c4ccc(OC)cc4)C3=O)o2)cc1`, the displacement was 86.2%. In the case of `Cc1cc(C)cc(N2C(=O)NC(=O)/C(=C\c3ccsc3)C2=O)c1`, the displacement came out at -7.8%. In the case of `COC(=O)c1cnn2c1NC(c1ccccc1)CC2C(F)(F)F` (stereo unspecified) it was 6.5%. For `COc1ccc(C2=N/C(=C\N(C)C)C(=O)O2)cc1`, the displacement is -9%.

For the molecule `O=c1n(Cc2ccccc2Cl)c2cc(N3CCOCC3)c([N+](=O)[O-])cc2n1Cc1ccccc1Cl`, the displacement is -9.7%. In the case of `Cc1ccc(C)n1Cc1ccc(C(=O)O)cc1` it was 66.4%; in that of `CCCCOc1ccc(C(=O)N2CCN(c3cccc(C)c3C)CC2)cc1`, -8.2%; in that of `Cc1csc(-c2cc3ccc(OCc4c(F)c(F)c(F)c(F)c4F)cc3oc2=O)n1`, 6.9%.

On to `COc1ccccc1C(=O)N1CCN(Cc2ccccc2[N+](=O)[O-])CC1`, for which the displacement was found to be 1.5%.

As to `O=C(COc1ccc(Br)cc1)Nc1ccc2nn(-c3ccc(F)cc3)nc2c1`, the displacement was found to be 50.3%. In the case of `COc1ccccc1/C=C1\SC(=S)N(Cc2ccco2)C1=O` it was 1%. The figure for `O=C(CN1C(=O)c2ccc([N+](=O)[O-])cc2C1=O)N1CCCCC1` is -9.1%.
